Hit rate of the full screen: of about 360,000 compounds, about 2,300 (0.64%) were called active. For the sample, actives were picked, then their nearest neighbours and some compounds at random. Unmarked numbers belong to inactive results.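 Rule for the calls: active = compounds giving at least 50% protection of heart cells from peroxide-induced death in the single-dose screen, raw or plate-pattern-corrected value; inactive = the rest.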
test: cardioprotection against H2O2-induced cell death, primary screen, uHTS, H9c2 cells, ATPLite luminescence (AID 588492); settings: H9c2 cardiomyocytes, H2O2 injury protection, 2 h, at 20 µM, hits give high values;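 note: 0% = DMSO wells with peroxide and 100% = DMSO wells without peroxide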

Q: Which protection from H2O2 cell death does the source give for Cc1ccc(-c2ccc(/C=N/NC(=O)CN3CCOCC3)o2)cc1[N+](=O)[O-] here?
A: 7.6%

Q: With Cc1nc(NC(=O)c2ccc3c(c2)OCCO3)ccc1Br as the compound, how does the protection from H2O2 cell death read?
A: -4.4%

Q: With O=C1N[C@@H](c2ccccc2)COC(=O)[C@H](Cc2ccc(F)cc2)C/C=C\C[C@@H]1CC(=O)N(CCO)Cc1ccccc1 as the compound, how does the protection from H2O2 cell death read?
A: 8.2%

Q: For Cc1oc(C(N)=O)cc1COc1ccc(C(N)=O)cc1, which protection from H2O2 cell death is on record?
A: -0.9%

Q: With CN(C)C(=O)c1cccc(-c2cnc3c(NC=O)cc(-c4ccc(F)cc4)cn23)c1 as the compound, how does the protection from H2O2 cell death read?
A: 12.9%

Q: With C=CCn1c(Cn2nnc3ccccc32)nnc1SCC(=O)N/N=C/c1cc(Br)cc(OC)c1O as the compound, how does the protection from H2O2 cell death read?
A: 9.5%

Q: For COCc1c(C(=O)N/N=C\c2cccnc2)nnn1-c1nonc1N, which protection from H2O2 cell death is on record?
A: -0.9%

Q: For COc1cccc(-c2cnc3c(NC(C)=O)cc(-c4cccc(NC(C)=O)c4)cn23)c1, which protection from H2O2 cell death is on record?
A: 41.9%

Q: With CCN(CC)CCCN1C(=O)C(=O)/C(=C(/O)c2c(C)nc3ccccn23)C1c1ccc(C)o1 (stereo not given) as the compound, how does the protection from H2O2 cell death read?
A: 4.2%

Q: Which protection from H2O2 cell death does the source give for C[C@H](O)[C@@H]1C(=O)N2CCc3c([nH]c4ccccc34)[C@@H]2C[C@@H]1N(C)C(=O)Nc1ccc(F)cc1 here?
A: -2.1%

Q: Which protection from H2O2 cell death does the source give for COc1ccc2oc(C(=O)N(CC(C)C)C3CCS(=O)(=O)C3)c(C)c2c1 (stereo not given) here?
A: 2.8%

Q: Which protection from H2O2 cell death does the source give for CC1=C/C(=N\S(=O)(=O)c2ccccc2)C(C(C)C)=CC1=O here?
A: 63.7% (active)

Q: For Cc1c(CCC(=O)O)c(=O)oc2c(C)c(OCc3ccccc3Cl)ccc12, which protection from H2O2 cell death is on record?
A: 1.3%

Q: With O=C(CCc1ccc(O)cc1)NN=Cc1cc(Br)ccc1O as the compound, how does the protection from H2O2 cell death read?
A: 41.5%

Q: Which protection from H2O2 cell death does the source give for O=C(COc1ccccc1F)Nc1nc(-c2ccccn2)cs1 here?
A: 60% (active)

Q: With Cc1cccc(Nc2nnc(SCC(=O)c3c(N)n(C4CC4)c(=O)[nH]c3=O)s2)c1C as the compound, how does the protection from H2O2 cell death read?
A: -2.2%

Q: For CN(C)S(=O)(=O)c1ccc(NC(=O)COC(=O)c2n[nH]c3ccccc23)cc1, which protection from H2O2 cell death is on record?
A: -11.7%

Q: With CCC1(CC)NC(=O)N(CC(=O)OCC(=O)Nc2ccc(C(F)(F)F)cc2)C1=O as the compound, how does the protection from H2O2 cell death read?
A: 4.8%

Q: Which protection from H2O2 cell death does the source give for O=C(OCC(=O)N1CCN(c2ccccc2)CC1)c1ccc([N+](=O)[O-])s1 here?
A: -0.2%

Q: Which protection from H2O2 cell death does the source give for O=[N+]([O-])c1cc(Cl)cc(/C=N/NC(=S)Nc2cc(S(=O)(=O)N3CCOCC3)ccc2Cl)c1O here?
A: -20.3%

Q: For Cc1ccc2sc(NNC(=O)c3ccc4c(c3)OCCO4)nc2c1C, which protection from H2O2 cell death is on record?
A: 81.8% (active)

Q: For Cc1cc(C)cc(NC(=O)Cn2cnc3c(nnn3Cc3ccc(F)cc3)c2=O)c1, which protection from H2O2 cell death is on record?
A: 0.7%

Q: With Cc1c(C(=O)Nc2cccc(S(=O)(=O)N3CCOCC3)c2)oc2ccccc12 as the compound, how does the protection from H2O2 cell death read?
A: 4.3%

Q: For CCCCC(=O)Nc1cc(C)c2c(=O)oc3ccccc3c2n1, which protection from H2O2 cell death is on record?
A: 77.7% (active)

Q: For CC(C)(C)C(=O)Nc1cccc(-c2ccc[nH]2)n1, which protection from H2O2 cell death is on record?
A: 5.3%

From PubChem BioAssay AID588492 (Sanford-Burnham Center for Chemical Genomics, 2011)
